Source: PubChem BioAssay (Sanford-Burnham Center for Chemical Genomics)
CYP2C9 activ – CYP2C9 (human) activation. actives 1.4% (n = 96,000). AID 1024. activation factor at 5 µM. recombinant CYP2C9, luciferin-H conversion, luminescence; active compounds read high; factor 1 = untreated enzyme, 0 = blocked. P11712;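 active = activation factor of 2 or more for CYP2C9 at a 5 µM dose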
Target sequence (P11712 whole entry, looked up): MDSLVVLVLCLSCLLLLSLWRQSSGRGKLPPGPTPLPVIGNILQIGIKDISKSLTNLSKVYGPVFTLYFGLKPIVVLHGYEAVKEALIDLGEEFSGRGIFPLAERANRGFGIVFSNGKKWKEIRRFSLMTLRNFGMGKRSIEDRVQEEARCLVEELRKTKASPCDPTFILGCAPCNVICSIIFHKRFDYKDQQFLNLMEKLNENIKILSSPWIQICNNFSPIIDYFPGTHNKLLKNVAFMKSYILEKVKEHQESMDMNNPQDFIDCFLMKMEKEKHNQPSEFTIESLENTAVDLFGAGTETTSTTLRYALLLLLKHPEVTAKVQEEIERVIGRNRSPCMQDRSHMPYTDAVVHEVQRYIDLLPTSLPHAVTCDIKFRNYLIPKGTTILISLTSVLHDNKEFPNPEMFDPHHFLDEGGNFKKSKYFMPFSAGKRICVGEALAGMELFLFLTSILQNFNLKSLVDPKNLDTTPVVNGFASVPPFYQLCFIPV
CYP2C9 inhib – blocks human cytochrome P450 2C9. actives 20% (n = 96,000). CYP2C9 Supersomes, luciferin-H conversion, luminescence. AID 777. inhibition, % at 5 µM;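 active = blocking of liver enzyme CYP2C9 beyond about 50% at 5 µM, limit read from the data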
CYP2C19 activ – increases human CYP2C19 enzyme activity | activation factor at 5 µM | AID 1025 | 96,000 tested, under 10 active | recombinant CYP2C19, luciferin-H EGE luminescence; active compounds read high; 0 = fully inhibited enzyme, 1 = untreated enzyme;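 active = activation factor of at least 2 at 5 µM in the primary screen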
PTK2B oligo ant – Pyk2 (human) oligomerization antagonism; Q293 cells, Pyk2 FERM NanoBiT luminescence; active compounds read low; z-score (the deposit names both 25 µM and 10 µM); actives 0.83% (n = 99,000); AID 1347419;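 active = Z-score of -3 or lower, scaled per plate to the spread of control and sample wells; inactive = z-score above -3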;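 note: negative z-score means lost luminescence so less FERM oligomerization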
CYP2C19 inh – blocks human cytochrome P450 2C19 | CYP2C19 Supersomes, luciferin-H EGE luminescence, 30 min | inhibition, % at 5 µM | actives 21% (n = 96,000) | P33261;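 active = CYP2C19 inhibition above a set limit at 5 µM in the primary screen, cut at about 50% in these data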
Hits are given with their value; – = inactive; · = no result shown. Sampled rows, rich in hits. Any-hit rate of the full collection: about 28%.

SMILES	CYP2C9 activ	CYP2C9 inhib	CYP2C19 activ	PTK2B oligo ant	CYP2C19 inh
Nc1nnc(COc2cccc(C(F)(F)F)c2)s1	–	–	–	–	64
Clc1ccc(OCc2nc(-c3ccncc3)no2)c(Cl)c1	–	95	–	–	96
COc1ccc(C(=O)N2CCN(C(=O)c3ccncc3)CC2)cc1	–	–	–	–	–
COc1ccc(OC)c(S(=O)(=O)Nc2ccc(Oc3ccccc3)cc2)c1	–	82	–	-3.6	97
C/C=C/c1ccc(Oc2nnnn2-c2ccc(C(N)=O)cc2)c(OC)c1	–	–	–	–	–
CC(=O)Nc1ccc(NC(=O)C(C)O/N=C/c2cccc([N+](=O)[O-])c2)cc1 (stereo not drawn)	–	60	–	–	–
COc1ccc(OC)c(Nc2nc(-c3sc(NC(=O)CC(C)C)nc3C)cs2)c1	–	78	–	·	–
CCC12CN3CC(CC)(CN(C1)C3c1c(O)ccc3ccccc13)C2=O (stereo not drawn)	–	–	–	–	54
COC(=O)c1sc(N)c(C(=O)OC)c1CSc1nnc(-c2ccccc2Cl)n1C	–	97.1	–	–	99.6
Cc1ccc(C(=O)NCC(=O)N2CCN(c3ncccn3)CC2)s1	–	72	–	–	–
Cc1ccccc1NS(=O)(=O)c1cc(C(=O)NCCC2=CCCCC2)ccc1Cl	–	–	–	–	–
CCCCn1nc2cc(C(=O)NC3CCc4ccccc43)ccc2c1OCC (stereo not drawn)	–	56	–	·	–
COc1ccc(/C=N/N(C(C)=O)c2nc(-c3ccc(C)cc3)cs2)cc1	–	57.0	–	–	73.2
CCOC(=O)N1CCN(C(=O)c2ccc3c(c2)NC(=O)C(N2CCOCC2)S3)CC1 (stereo not drawn)	–	–	–	–	–
O=C(C1CCCN(S(=O)(=O)c2cccc3cccnc23)C1)N1CCN(c2ccc(F)cc2)CC1 (stereo not drawn)	–	–	–	·	61.1
COc1ccc(NC(=O)C2CCCN2S(=O)(=O)c2ccc3c(c2)CCC(=O)N3)cc1Cl (stereo not drawn)	–	65	–	·	–
Nc1nnc(SCc2cccc(C(F)(F)F)c2)s1	–	–	–	–	96
Cc1cccc(OCc2nnc(N)s2)c1	–	–	–	–	–
CSc1ccc(S(=O)(=O)Nc2ccc(S(=O)(=O)Nc3ccc(C)cc3)cc2)cc1	–	100	–	–	95
O=C1CC(c2ccccc2)CC(O)=C1C=NC1CCCCC1 (stereo not drawn)	–	–	–	–	–
CC(C)c1cc(Br)ccc1OCCCN1C(=O)NC(C)(C)C1=O	–	78	–	–	92
Cc1ccc(S(=O)(=O)N2c3ccccc3-c3c(ssc3=S)C2(C)C)cc1	·	·	·	–	·
O=C(O)Cn1nc(C(F)(F)F)c2c1CCC2	–	–	–	–	–
Oc1c(C(c2cccs2)N2CCOCC2)sc2ncnn12 (stereo not drawn)	–	–	–	·	–
CC(=O)Nc1ccc(-c2nn[nH]n2)cc1Cl	–	–	–	–	–
SMILES	CYP2C9 activ	CYP2C9 inhib	CYP2C19 activ	PTK2B oligo ant	CYP2C19 inh
O=C(CCCC1=NS(=O)(=O)c2ccccc2N1)N1CCN(c2ccccc2)CC1	–	–	–	–	–
Cc1cc(/C=N/n2cnnc2)c(C)n1-c1ccc(OCc2ccc(Cl)cc2)cc1	–	–	–	–	–
Cc1cc2ncn(/N=C/c3cc(Br)ccc3O)c2cc1C	–	61.1	–	·	–
Cc1cc(C)cc(N(CC(=O)NC2CC3CCC2C3)S(C)(=O)=O)c1 (stereo not drawn)	–	–	–	–	–
CCOC(=O)N1CCC(N(CCOC)C(=O)Nc2ccc(CC)cc2)CC1	–	–	–	–	–
COc1cc2c(cc1OC)CN(C(=O)c1ccccc1C(=O)O)CC2	–	–	–	–	–
CC(c1ccco1)N(C(=O)c1ccc(Cl)s1)c1ccccn1 (stereo not drawn)	–	59	–	·	89
O=C(COc1ccc2ccccc2c1)Nc1cccc2cccnc12	–	–	–	–	–
CCOc1ccc(-n2c(SCC(=O)Nc3ccc(OC)cc3)nc3c(c2=O)SCC3)cc1	–	–	–	–	–
N#CC(C(=O)NCc1ccco1)c1nc2ccccc2nc1N1CCOCC1 (stereo not drawn)	–	88	–	–	79
COc1cc(CNCCN2CCOCC2)ccc1OCc1ccc(Cl)cc1	–	–	–	–	–
Cc1sc2nc(NCCO)[nH]c(=O)c2c1C	–	–	–	·	–
COc1ccc(CN2CCOCC2)cc1Br	–	–	–	–	–
CCCCn1c(N2CCC(Cc3ccccc3)CC2)nc2c1c(=O)[nH]c(=O)n2C	–	–	–	–	65.6
COc1cccc(NC(=O)C2CCCN(S(=O)(=O)c3cccc4cccnc34)C2)c1 (stereo not drawn)	–	–	–	·	–
COC(=O)NCCOc1cc(C)ccc1C	–	–	–	–	–
CC(=O)SC(C)CC(=O)Nc1ccccc1 (stereo not drawn)	–	–	–	–	70.8
CC1(C)Cc2nc3oc4c(=S)nc[nH]c4c3cc2CO1	–	–	–	–	–
O=C(CC1(C(=O)O)CCCC1)N1CCOCC1	–	–	–	–	–
CCOC(=O)C1CCCN(C(=O)c2ccccc2Oc2ccccc2)C1 (stereo not drawn)	–	99.4	–	–	86.6
COC(=O)c1ccc(Cl)c(NC(=O)CN(c2ccc3c(c2)OCO3)S(C)(=O)=O)c1	–	87	–	–	90
N#Cc1c(Cl)c(Cl)c2nnc(-c3ccc(Br)cc3)n2c1Cl	–	93.7	–	·	–
O=C(Cc1cccs1)Nc1nnc(-c2ccncc2)s1	–	96	–	–	98
O=C1CCSc2ccc(Cl)cc2N1Cc1ccc(Cl)cc1	–	–	–	–	–
CCN1CCN(CC(=O)Nc2sc3c(c2C#N)CCC(C)C3)CC1 (stereo not drawn)	–	–	–	–	–
SMILES	CYP2C9 activ	CYP2C9 inhib	CYP2C19 activ	PTK2B oligo ant	CYP2C19 inh
O=C(CCN1CCc2ccccc2C1)Nc1ccccc1F	·	·	·	–	·
COC(=O)c1cc(=O)nc2sc(-c3cccs3)nn12	–	–	–	–	–
COc1ccc(C(=O)OCC(=O)Nc2ccc(F)c(F)c2)cc1OC	–	–	–	–	58
C/C(=N\N1CCN(C2c3ccccc3-c3ccccc32)CC1)c1ccncc1	–	51.5	–	–	77.3
CCOC(=O)Cn1c(S(=O)(=O)Cc2ccc(F)cc2)nc(-c2ccccc2)c1-c1ccccc1	–	–	–	–	52
COc1ccccc1CN(C)C(=O)c1ccc2c(c1)NC(=O)CS2	–	–	–	–	92.7
COc1cccc(/C=N/NC(=O)c2csc(-n3nc(C)cc3C(F)(F)F)n2)c1	–	–	–	–	–
COc1ccc(OCC(=O)OC2CCN(C)CC2)cc1	–	–	–	–	–
CNC(=O)c1sc(N2N=C3/C(=C/c4ccccc4)CCCC3C2c2ccccc2)nc1C (stereo not drawn)	–	–	–	–	–
